Measurements from PubChem BioAssay AID1159580 (chemical genetic matrix, 2015).
Screen size: about 5,500 compounds; about 2,000 (36%) were called active. Another 18% or so got no clear call; they are omitted. No stated cut-off is given here; in the data, active means normalized growth mostly below about 0.91 (no sharp cut-off); inconclusive means no clear call, values can overlap the other calls; inactive means mostly above about 0.92. The list shows a part of the results.

Assay: chemical genetic growth profiling, strain panel (AID 1159580);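 further: tested at 20 µM; growth read once vehicle control cultures reached saturation at 30 °C; 1 = growth at the plate median or of vehicle wells; lower values mean less growth of the strain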
Settings: growth OD

Measured: normalized growth

CC1=CC(=O)C2=C(C)CC(O)C3C(C)C(=O)OC3C12 (stereo not drawn)
inactive: S. cerevisiae deletion strains, locus YBR021W, strain FUR4, hits give low values 1.01 | S. cerevisiae deletion strains, locus YBR229C, strain ROT2, hits give low values 1 | S. cerevisiae deletion strains, locus YCL029C, strain bik1, hits give low values 1.02 | S. cerevisiae deletion strains, locus YDL035C, strain GPR1, hits give low values 1.03 | S. cerevisiae deletion strains, locus YDL074C, strain BRE1, hits give low values 1.06 | S. cerevisiae deletion strains, locus YDL101C, strain DUN1, hits give low values 1.01 | S. cerevisiae deletion strains, locus YDL185W, strain tfp1, hits give low values 1.02 | S. cerevisiae deletion strains, locus YDL192W, strain arf1, hits give low values 1.01 | S. cerevisiae deletion strains, locus YDR101C, strain arx1, hits give low values 1.06 | S. cerevisiae deletion strains, locus YDR162C, strain NBP2, hits give low values 0.989 | S. cerevisiae deletion strains, locus YDR318W, strain mcm21, hits give low values 0.994 | S. cerevisiae deletion strains, locus YDR388W, hits give low values 1.02 | S. cerevisiae deletion strains, locus YDR502C, strain sam2, hits give low values 1.04 | S. cerevisiae deletion strains, locus YEL061C, strain CIN8, hits give low values 1 | S. cerevisiae deletion strains, locus YER110C, hits give low values 1.02 | S. cerevisiae deletion strains, locus YER155C, strain BEM2, hits give low values 1 | S. cerevisiae deletion strains, locus YER167W, strain BCK2, hits give low values 1 | S. cerevisiae deletion strains, locus YGL078C, strain dbp3, hits give low values 1.03 | S. cerevisiae deletion strains, locus YGL086W, strain mad1, hits give low values 1.04 | S. cerevisiae deletion strains, locus YGL248W, strain PDE1, hits give low values 0.997 | S. cerevisiae deletion strains, locus YGR135W, strain pre9, hits give low values 1.02 | S. cerevisiae deletion strains, locus YGR229C, strain SMI1, hits give low values 1.01 | S. cerevisiae deletion strains, locus YGR252W, strain gcn5, hits give low values 0.969 | S. cerevisiae deletion strains, locus YHR030C, strain SLT2, hits give low values 0.999 | S. cerevisiae deletion strains, locus YHR079C, strain IRE1 (second series), hits give low values 1.02 | S. cerevisiae deletion strains, locus YHR094C, strain hxt1, hits give low values 1.01 | S. cerevisiae deletion strains, locus YHR129C, strain ARP1, hits give low values 1.01 | S. cerevisiae deletion strains, locus YHR200W, strain rpn10, hits give low values 1.02 | S. cerevisiae deletion strains, locus YIL066C, strain RNR3, hits give low values 0.993 | S. cerevisiae deletion strains, locus YIL073C, strain SPO22, hits give low values 1.08 | S. cerevisiae deletion strains, locus YIL125W, strain kgd1, hits give low values 1.03 | S. cerevisiae deletion strains, locus YIR030C, strain dcg1, hits give low values 1.01 | S. cerevisiae deletion strains, locus YJL095W, strain BCK1, hits give low values 0.985 | S. cerevisiae deletion strains, locus YJL134W, strain LCB3, hits give low values 0.996 | S. cerevisiae deletion strains, locus YJL168C, strain set2, hits give low values 1.01 | S. cerevisiae deletion strains, locus YJL187C, strain SWE1 (second series), hits give low values 0.997 | S. cerevisiae deletion strains, locus YJR043C, strain POL32, hits give low values 1.01 | S. cerevisiae deletion strains, locus YJR075W, strain HOC1, hits give low values 0.992 | S. cerevisiae deletion strains, locus YKL009W, strain mrt4, hits give low values 1.01 | S. cerevisiae deletion strains, locus YKL068W, hits give low values 0.999 | S. cerevisiae deletion strains, locus YKL085W, strain MDH1 (second series), hits give low values 0.992 | S. cerevisiae deletion strains, locus YKL085W, strain MDH1, hits give low values 0.992 | S. cerevisiae deletion strains, locus YKL190W, strain CNB1, hits give low values 1.01 | S. cerevisiae deletion strains, locus YKR001C, strain vps1, hits give low values 1.05 | S. cerevisiae deletion strains, locus YLR039C, strain RIC1, hits give low values 1.07 | S. cerevisiae deletion strains, locus YLR058C, strain SHM2, hits give low values 0.99 | S. cerevisiae deletion strains, locus YLR102C, strain apc9, hits give low values 1.02 | S. cerevisiae deletion strains, locus YLR262C, strain YPT6, hits give low values 1.04 | S. cerevisiae deletion strains, locus YLR268W, strain sec22, hits give low values 1.07 | S. cerevisiae deletion strains, locus YLR330W, strain CHS5, hits give low values 1.01 | S. cerevisiae deletion strains, locus YLR342W, strain FKS1 (second series), hits give low values 1.06 | S. cerevisiae deletion strains, locus YLR371W, strain rom2, hits give low values 1.05 | S. cerevisiae deletion strains, locus YLR418C, strain cdc73, hits give low values 1.01 | S. cerevisiae deletion strains, locus YML016C, strain PPZ1, hits give low values 1 | S. cerevisiae deletion strains, locus YML032C, strain rad52, hits give low values 0.988 | S. cerevisiae deletion strains, locus YML124C, strain tub3, hits give low values 1.01 | S. cerevisiae deletion strains, locus YMR078C, strain ctf18, hits give low values 1.03 | S. cerevisiae deletion strains, locus YMR223W, strain ubp8, hits give low values 0.99 | S. cerevisiae deletion strains, locus YMR307W, strain GAS1, hits give low values 1.02 | S. cerevisiae deletion strains, locus YNL067W, strain RPL9B, hits give low values 1 | S. cerevisiae deletion strains, locus YNL153C, strain GIM3, hits give low values 0.999 | S. cerevisiae deletion strains, locus YNL233W, strain BNI4, hits give low values 1 | S. cerevisiae deletion strains, locus YNL250W, strain rad50, hits give low values 1.03 | S. cerevisiae deletion strains, locus YNL271C, strain bni1, hits give low values 1.02 | S. cerevisiae deletion strains, locus YNL298W, strain CLA4, hits give low values 1.01 | S. cerevisiae deletion strains, locus YNL307C, strain MCK1, hits give low values 1.03 | S. cerevisiae deletion strains, locus YNL322C, strain KRE1, hits give low values 1 | S. cerevisiae deletion strains, locus YNR052C, strain pop2, hits give low values 1.01 | S. cerevisiae deletion strains, locus YOL006C, strain TOP1, hits give low values 1.13 | S. cerevisiae deletion strains, locus YOL012C, strain htz1 0.87 | S. cerevisiae deletion strains, locus YOL147C, strain pex11, hits give low values 1.03 | S. cerevisiae deletion strains, locus YOR061W, strain CKA2, hits give low values 1.01 | S. cerevisiae deletion strains, locus YOR069W, strain VPS5, hits give low values 1 | S. cerevisiae deletion strains, locus YOR136W, strain idh2, hits give low values 1.03 | S. cerevisiae deletion strains, locus YOR144C, strain elg1, hits give low values 1.01 | S. cerevisiae deletion strains, locus YOR184W, strain ser1, hits give low values 1.06 | S. cerevisiae deletion strains, locus YOR316C, strain cot1, hits give low values 1.01 | S. cerevisiae deletion strains, locus YPR119W, strain clb2, hits give low values 1.02 | S. cerevisiae deletion strains, locus YPR141C, strain kar3, hits give low values 1 | S. cerevisiae deletion strains, locus YPR163C, strain tif3, hits give low values 1.01 | S. cerevisiae deletion strains, locus YPR167C, strain met16, hits give low values 1.03 | S. cerevisiae deletion strains, strain wtn01, hits give low values 1.08 | S. cerevisiae strains, strain wild type, hits give low values 0.998
